FMDV antiviral – High Throughput Screening for Foot and Mouth Disease Virus Antivirals; FMDV antiviral cell-based qHTS; Potency, µM (series often up to 57.9 µM), for inactives: top-dose activity change, negative = inhibition, actives largely listed as inhibitors; 410,000 compounds, 1.2% hits; calls by dose curve; tested in HEK293T cells; note: read-out not given here; potency is the fitted concentration of half-maximal effect; % is set by controls: 0 for no effect and ±100 for the full control effect; nearly all actives have a fitted effect of over 45% in size
Shiga inhibitor – A qHTS for Small Molecule Inhibitors of Shiga Toxin; inhibition, % at 38.7 µM; AID 2315, 2010; 290,000 compounds, 9.2% hits; Vero cells, Shiga toxin protein synthesis inhibition reporter; in the data active = inhibition mostly above about 28%, no sharp cut-off; inactive = mostly below about 43%; note: 0% is about no effect
HCV inh – qHTS Assay for Inhibitors of Hepatitis C Virus (HCV); Huh7.5.1 HCVcc-Cre infection, luciferase reporter, 44 h; Potency, µM (doses to about 41.8 µM), for the others: top-dose activity change, negative = inhibition, actives largely listed as inhibitors; 340,000 compounds, 3.4% hits; AID 651820, 2012; active = well fitted inhibition curve with a large enough effect; inconclusive = small, poorly fitted or top-dose-only effect, or another doubt; inactive = no such curve, though single readings can be large or run the other way; note: potency is the fitted concentration of half-maximal effect; % is set by controls: 0 for no effect and ±100 for the full control effect
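Compounds are dispensed onto cells plated 4 h earlier at 1,000 per well, with HCVcc-Cre virus (about 0.5 moi) added next. Following 44 h of culture, luminescent signal is measured for 15 sec after 15 min with substrate at room temperature.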
MARV entry inh – qHTS for inhibitors of binding or entry into cells for Marburg Virus; Marburg virus pseudotyped entry inhibition, cell reporter; Potency, µM (doses to about 37.8 µM), for inactives: at the highest dose activity change, negative = inhibition, usual class: inhibitors; 300,000 compounds, 1.8% hits; calls by dose curve; tested in HEK293 cells; note: potency is the fitted concentration of half-maximal effect; % is set by controls: 0 for no effect and ±100 for the full control effect
Cycloheximide cs – Cycloheximide Counterscreen for Small Molecule Inhibitors of Shiga Toxin | cell reporter, cycloheximide protein synthesis inhibition counterscreen | max response, % | 300,000 compounds, 12% hits | AID 2314, 2010; in the data active = max response mostly above about 13%, no sharp cut-off; inactive = mostly below about 14%; note: read at 38.3 µM for the half of the compounds with a filed dose; 0% is about no effect
LASV entry inh – qHTS for Inhibitors of binding or entry into cells for Lassa Virus | Lassa virus pseudotype entry inhibition, cell reporter | Potency, µM (series often up to 37.9 µM), inactives show top-dose activity change, negative = inhibition, actives largely listed as inhibitors | 300,000 compounds, 1.2% hits | AID 540256, 2011; calls by dose curve; tested in HEK293 cells; note: potency is the fitted concentration of half-maximal effect; % is set by controls: 0 for no effect and ±100 for the full control effect; nearly all actives have a fitted effect of over 50% in size
* marks the source's active call; other numbers are inactive results; ? = inconclusive; . = not tested or not shown; [ ] = dose if it differs, or a comment. The list is not random: actives were taken first. Their share in the collection is about 13%.

SMILES	FMDV antiviral	Shiga inhibitor	HCV inh	MARV entry inh	Cycloheximide cs	LASV entry inh
Cc1ccc(Cl)cc1NC(=O)C(NS(=O)(=O)c1cccc2nsnc12)c1ccccc1 (stereo unspecified)	-7%	.	.	-29%[46.1 µM]	.	10%[46.1 µM]
Cc1cccc(NC(=O)NC(C)C(c2cccs2)N2CCOCC2)c1 (stereo unspecified)	-21%	5	6%	.	-1	.
CS(=O)(=O)Nc1ccc(C(=O)Nc2ccc3ccccc3c2)cc1	66%	.	?	18%	35*	2%
COc1cc(=O)[nH]c(SC(C)C(=O)Nc2cccc3ccccc23)n1 (stereo unspecified)	-17%	-2	24%	15%[46.1 µM]	-7	10%
CC1(C)Cc2nc(Cl)c(C#N)cc2CO1	-23%	14	6%	-1%[46.1 µM]	-6	6%
CCN1C(=O)c2cccc3c(S(=O)(=O)NCc4ccco4)ccc1c23	66%	18*	-7%	-24%	23*	1%
CCC(C)NC(=O)CSc1nc2n[nH]c(C)c2c(=N)n1-c1ccc(OC)cc1 (stereo unspecified)	-22%	19	-28%	3%	8	-26%
COc1ccc(NC(=O)/C=C/c2ccc(OC(F)F)cc2)cn1	-30%	20	11µM*	?	6	?
O=C1NC(=O)N(Cc2ccco2)C(=O)/C1=C\c1cccn1CCOc1ccc(Cl)cc1	35µM*	-11	-4%	12%	-4	-15%
COc1ccc(C(=O)NC(=S)NNC(=O)c2ccc3ccccc3n2)cc1	-29%	51	11µM*	?	6	?
O=C(N/C(=C\c1ccc(Br)cc1)C(=O)N1CCOCC1)c1ccc(Br)o1	34%	0	-28%	-12%[46.1 µM]	1	0%[46.1 µM]
COC(=O)N/N=C/c1cn(CCCOc2ccccc2)c2ccccc12	?	72*	?	16µM*	40*	?
CC(=O)c1cccc(NC(=O)c2ccoc2C)c1	6%	25	-8%	?	7	20%[46.1 µM]
C=CCSc1nsc(NC(=O)Nc2ccc(F)cc2)n1	-28%	101*	22µM*	?	43*	?
COC(=O)c1ccc2nc(C)cc(Nc3ccccc3C)c2c1	-18%	-6	?	.	1	.
O=C(CSc1nnc2ccccn12)c1ccc(Cl)cc1	68%	124*	6%	23%	45*	?
COc1ccccc1Nc1nc(Cl)nc(NC(C)(C)C)n1	?	9	?	?	11*	-22%
COc1ccc(N2Cc3ccccc3C2=NC(=O)c2cccc([N+](=O)[O-])c2)cc1	20%	10	0%	3%	10	18%
CCN(CC(=O)NC(=O)NC1CCCCC1)Cc1nc2ccccc2c(=O)[nH]1	-15%	-6	-16%	-1%	-4	-5%
C/C(=N\NC(=O)c1c[nH]c2ccccc12)c1ccc(C)o1	18%	12	?	?	3	-7%
Cc1cccnc1NC(=O)Nc1cccs1	34%	35	4%	10%	24	22%
O=C1N/C(=C/c2ccc(Br)s2)C(=O)N1c1ccccc1	9%	65*	-2%	?	16*	?
COc1c(C)cc(C(=O)C2CCCN(Cc3cccc(O)c3)C2)cc1C (stereo unspecified)	0%	-1	13µM*	.	-3	.
CCOc1ccc(CN2CCN(Cc3cnc(-c4ccccc4)s3)CC2CCO)cc1 (stereo unspecified)	4%	2	?	.	-1	.
CCNc1cc(N2CCCC2)ccc1[N+](=O)[O-]	-8%	-15	?	-11%	-2	3%
SMILES	FMDV antiviral	Shiga inhibitor	HCV inh	MARV entry inh	Cycloheximide cs	LASV entry inh
Cc1cc(C)c(N=Cc2c(O)c3ccccc3oc2=O)c(C)c1	44%	.	14%	0%	15*	24%
O=C(c1ccc2c(=O)n(-c3ccccc3)c(=S)[nH]c2c1)N1CCCCC1	?	24	?	?	1	?
Cc1cc(OCc2cc(C(=O)NC(C)c3cnn(C)c3)no2)cc(C)c1Cl (stereo unspecified)	32%	.	.	.	.	.
O=C(CC(=O)NC1CCCCC1)N/N=C/c1ccccc1[N+](=O)[O-]	23%	47*	6%	11%[46.1 µM]	29*	0%[46.1 µM]
Cc1nn2c(COc3ccc(NC(=O)C(C)C)cc3)nnc2c2ccccc12	2%	12	3%	-1%	6	?
CC(C)(C)c1ccc(OCc2ccc(C(=O)N/N=C/c3ccc([N+](=O)[O-])cc3)o2)cc1	-4%	58*	-28%	?	24	?
CCc1ccc2c(c1)C(c1ccc([N+](=O)[O-])cc1)=NNC(c1ccc(F)cc1)=N2	54%	63*	0%	?	24*	10%
COc1ccc(CCn2nc(C)c([N+](=O)[O-])c2C)cc1	10%	83*	-6%	-3%[46.1 µM]	30*	-16%[46.1 µM]
c1ccc(CCNc2ccccc2)cc1	.	31	.	.	21*	.
CN(C)/C=N/c1nc(-c2ccc3ccccc3c2)cs1	6%	61*	?	?	47*	10µM*
Cn1cnc2cc(NCc3ccccc3Cl)ccc21	28%	105*	1%	?	39*	-8%[46.1 µM]
O=C(NCCCN1CCOCC1)c1cc(-c2ccccc2)on1	80%	137*	?	20%	13*	?
CC(C)c1ccc(N=Cc2c(O)c3ccccc3oc2=O)cc1	?	64*	12%	.	60*	.
CCCCN(N=Nc1nonc1OC)c1nonc1OC	-28%	-6	?	11%	6	-13%
Cc1cc2cc(CNC(=O)Nc3ccccc3)ccc2[nH]1	56%	95*	-11%	-5%	28*	-21%
Cc1ccc(NC(=O)c2cc3c(=O)n(Cc4ccco4)ccc3nc2C)cc1C	-19%	.	.	.	.	-15%[46.1 µM]
O=C(Nc1nonc1-c1ccc(Cl)cc1)c1ccccc1	-18%	-12	3%	18%[14.2 µM]	6	-10%
O=C(CCn1c(=O)oc2ccccc21)Nc1nc2ccccc2s1	2%	44*	-30%	.	13*	.
Cc1ccc(NC(=S)C2=C(O)c3sccc3N(C)S2(=O)=O)cc1	21%	31	18%	-6%[46.1 µM]	19*	-24%
CCC(C)N(C(=O)COc1ccc(-c2nnco2)cc1)C1CCS(=O)(=O)C1 (stereo unspecified)	-2%	.	13%	?	.	20%
O=C1CCC(C(=O)N2CCN(c3cnccn3)CC2)CN1CCc1ccc(Cl)cc1 (stereo unspecified)	-10%	-11	-19%	9%	-3	10%
O=C(Cc1cccc(F)c1)Nc1ccc2c(c1)CCC2	39%	76*	-2%	23%[46.1 µM]	18*	0%
CCC/C(=N/NC(=O)c1csc(C)c1C)c1ccc(Cl)s1	13%	92*	?	11%	36	-28%
Fc1ccccc1-c1ccc(/C=N/Nc2nc3ccccc3[nH]2)o1	-34%	49*	0%	?	50*	?
Cc1cccc(CN2CCN(Cc3ccc4nonc4c3)CC2CCO)n1 (stereo unspecified)	-18%	-14	15%	.	1	.
Cc1ccc(S(=O)(=O)N(C)CC(=O)OCC(=O)NCCN2C(=O)CSC2=O)cc1	-17%	.	14%	.	.	.
Cn1c(=NC(=O)c2ccc(S(=O)(=O)N3CCCc4ccccc43)cc2)sc2cc(S(C)(=O)=O)ccc21	-18%	0	13%	4%	-4	3%
CCOC(=O)c1ccc(NCn2c(=O)oc3ccccc32)cc1	26%	34	19%	?	3	20%

Bioassay records from PubChem.
